Bioassay records from PubChem.
Compounds with a hit are over-represented: about 2.8% of the library has one in this group of screens.
SNCA expr inh – Primary qHTS assay for inhibitors of alpha-synuclein gene (SNCA) expression; HEK-293 SNCA-luciferase knock-in, luminescence, 24 h; Potency, µM (highest dose often 57.2 µM), inactives show at the top dose activity change, negative = inhibition, most hits filed as inhibitors; 140,000 compounds, 0.17% hits; AID 1671194, 2021;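 also: potency is read from the fitted curve at half-maximal effect; plate controls were DMSO cells for no effect and cell-free wells for full effect; nearly all actives have a fitted effect of over 45% in size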
KDM5B inhibitor – Primary screen for KDM5B Histone Demethylases FDH-coupled qHTS. KDM5B demethylase, FDH-coupled NADH fluorescence (FDH is formaldehyde dehydrogenase). Potency, µM (top dose mostly 57.7 µM), actives largely listed as inhibitors. 220,000 compounds, 2.6% hits. AID 1347165, 2019; also: potency is read from the fitted curve at half-maximal effect; 0% is about no effect; nearly all actives have a fitted effect of over 70% in size
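qHTS format, multiple compound concentrations. Buffer 50 mM HEPES pH 7.5/0.01% Tween-20; 200 nM KDM5BΔAP final; 10 min compound preincubation; substrate-mix levels 12.5 µM peptide, 25 µM α-KG, 0.25 mM NAD⁺; 30 min RT; ΔRFU.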
HEK293 viab – GF-AFC viability counterscreen for inhibitors of alpha-synuclein gene (SNCA) expression; HEK-293-SNCA-luc viability, GF-AFC fluorescence, 24 h; Potency, µM (highest dose often 57.1 µM), for inactives: at the top dose activity change, negative = cytotoxicity, hits mostly cytotoxic; 150,000 compounds, 0.12% hits; AID 1671193, 2021;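 also: potency is read from the fitted curve at half-maximal effect; 0% = DMSO-treated cells and -100% = medium-only wells without cells; nearly all actives have a fitted effect of over 30% in size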
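HEK-293-SNCA-luc cells (1500/well) plated 24 h, then exposed 24 h to a dilution series; GF-AFC added 30 min at 37C, fluorescence 405/540 nm; normalised to medium-only and DMSO wells, Hill fit.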
IP6K1 inh – Primary qHTS assay for small molecule inhibitors of Inositol hexaphosphate kinase 1 (IP6K1) | 140,000 compounds, 0.81% hits | IP6K1 kinase, ADP-Glo luminescence, 2 h; active compounds read low | activity change, % (series mostly up to about 58 µM) | Inositol hexakisphosphate kinase 1 (Homo sapiens), Q92551; in the data active = activity change below about -25%; also: % is scaled to controls: 0 for no effect and ±100 for the full control effect
Target sequence (Q92551 whole entry, looked up): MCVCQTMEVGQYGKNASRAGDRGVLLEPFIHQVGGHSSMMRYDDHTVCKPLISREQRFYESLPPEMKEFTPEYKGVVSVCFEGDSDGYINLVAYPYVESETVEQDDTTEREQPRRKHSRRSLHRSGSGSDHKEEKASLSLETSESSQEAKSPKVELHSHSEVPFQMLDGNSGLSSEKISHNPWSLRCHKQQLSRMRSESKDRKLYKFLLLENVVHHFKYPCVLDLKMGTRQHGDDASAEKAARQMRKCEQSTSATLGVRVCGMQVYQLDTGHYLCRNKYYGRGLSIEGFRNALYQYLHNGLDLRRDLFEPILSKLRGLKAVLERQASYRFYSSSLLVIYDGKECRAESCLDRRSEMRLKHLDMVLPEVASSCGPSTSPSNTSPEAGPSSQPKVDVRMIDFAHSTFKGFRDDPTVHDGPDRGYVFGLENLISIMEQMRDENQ
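ADP-Glo luminescence measures ADP made by human IP6K1 during a 2 h RT reaction with ATP/IP6 (mix at 1.3 mM/130 uM); top library doses 57.5 and 19.1 uM final.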
Numbers without * were called inactive; i = inactive; ? = inconclusive; / = no result shown; ! = not confirmed by another sample; [ ] = remark or other dose. Unless noted, calls follow the shape of the dose curve; as a rule, active = well fitted curve in the direction sought with a large enough effect; inconclusive = small, poorly fitted or top-dose-only effect, or another doubt; inactive = no such curve, though single readings can be large; an effect the other way counts as inactive or inconclusive.

SMILES | SNCA expr inh | KDM5B inhibitor | HEK293 viab | IP6K1 inh
CC(=O)N(CCC1(Cc2ccccc2)CCCC1)C1CCOC(C)(C)C1 (configuration not stated) | / | i | / | /
O=C(c1cc(C2CC2)[nH]n1)N1CC(F)(F)C[C@H]1c1nc(C2CC2)no1 | -14.3% | i | 3.4% | 0.7
CCOc1cc(-c2noc(-c3nnn4c3COC(c3ccc(Cl)cc3)C4)n2)ccc1OC (configuration not stated) | 6.4% | ? | -14.1% | 0.4
COCCNC(=O)C[C@@H]1C[C@@H](C(C)C)[C@H](CNS(=O)(=O)c2ccc(OC)cc2)C=C1C | 4.7% | 22.4µM* | -8.3% | -0.8
COCc1nc2nc(-c3ccccc3)c(-c3ccc(OC)nc3)cc2n1C | -16.2%[87.6 µM] | 35.5µM* | 2.7%[87.6 µM] | 18.8
CCCN(CC1CCOC1)C(=O)Nc1cccc(Cl)c1C (configuration not stated) | 4.1% | i | -5.6% | 6.8
CC1(COc2ccccc2)COc2ccc(C(=O)Nc3ccccc3)cc2N1 (configuration not stated) | 81.7%[87.6 µM] | ? | -6.3%[87.6 µM] | 15.5
COCC(=O)N[C@H]1CO[C@H]2[C@@H]1OC[C@@H]2Nc1nccc(-c2cccc(C#N)c2)n1 | 2.0%[87.6 µM] | ? | 2.2%[87.6 µM] | -11.3
Cc1ccn2c(=O)cc(CN3CC[C@@H]4[C@@H](CCC(=O)N4CCC(C)C)C3)nc2c1 | -16.9% | 28.2µM* | -1.3% | 6.3
O=C(Nc1ccc(N2CCOCC2)cc1)C1(CCO)CCN(Cc2ccccc2)C1 (configuration not stated) | 23.7% | i | 14.6% | 11.3
CC(C)c1cc(C=O)c(O)c(C=O)c1 | / | i | / | /
O=C1c2cc(N3CCOCC3)nc(-c3ccccc3F)c2CN1CC1CC1 | 0.6%[87.6 µM] | 39.8µM* | -17.7%[87.6 µM] | 12.1
CCC(C)c1ccc(NC(=O)c2ccc(SC)cc2OC)cc1 (configuration not stated) | / | i | / | /
COc1ccc(NC(=O)c2ccc3c(c2)NC(C)(COc2ccccc2)CO3)cn1 (configuration not stated) | ? | 31.6µM* | -17.1%[87.6 µM] | 1.0
CC1=C[C@@H](CN2CCOCC2)[C@H](C(C)C)C[C@H]1Cc1nnc(-c2ccccc2F)o1 | -23.4%[87.6 µM] | i | ? | 7.5
O=C(NCCc1ccccc1F)c1cc(Br)cn2ccnc12 | 164.3% | 28.2µM* | -8.6% | -14.8
CC1(C(=O)NCC2CC2)CCCc2cnc(Nc3ccccc3)nc21 (configuration not stated) | ? | i | -26.1%[87.6 µM] | -8.1
O=C(O)CCCC(=O)N[C@H]1CO[C@H]2[C@@H]1OC[C@@H]2Nc1nccc(-c2ccc3c(c2)OCO3)n1 | ? | 28.2µM* | 0.0% | -0.4
Fc1ccc(-c2noc([C@@H]3Cc4nc[nH]c4CN3Cc3cc4ccccc4o3)n2)cc1Cl | 56.2% | 28.2µM* | 8.3% | 11.6
COCCCN1C(=O)CC[C@H]2CN(Cc3cc(CC(C)C)n[nH]3)CC[C@H]21 | 10.1% | i | -2.9% | -1.9
O=C(NCc1cccnc1)c1nc(-c2ccc(Cl)nc2)c2ccccn12 | 19.8% | 89.1µM* | -12.6% | -11.9
ClC(=C\c1ccccc1)/C=N/N1CCN(Cc2ccc(Cl)cc2)CC1 | / | i | / | /
CN(C)[C@@H]1[C@@H](NC(=O)CCc2nc3ccccc3[nH]c2=O)[C@H]2CCO[C@H]21 | 5.1% | 28.2µM* | 2.5% | 7.4
Oc1ccc(-c2nc(-c3ccc(F)cc3)c(-c3ccncc3)[nH]2)cc1 | 1.36µM*! | / | ? | /
CCCCn1c(=O)c(C(=O)NCCc2ccccc2)nc2cccnc21 | -24.2% | / | -3.5% | 4.8
SMILES | SNCA expr inh | KDM5B inhibitor | HEK293 viab | IP6K1 inh
Cc1ccc2cc(CN3C[C@@H](CO)[C@H](c4nc(C)no4)C3)c(=O)[nH]c2c1 | -4.5% | 28.2µM* | -8.2% | -3.7
COc1ccc2[nH]c3c(c2c1)CCNC31CCN(C(=O)c2cccnc2C)CC1 | 20µM* | ? | -2.6%[12.5 µM] | 6.3
COc1ncccc1-c1nc(-c2c(C)noc2C)cc2c1cc(C)n2C | 67.4%[87.6 µM] | i | 2.3%[87.6 µM] | -7.8
COc1nc2nc(CC3CC3)n(C)c2cc1-c1ccnc(C)c1 | 13.8%[87.6 µM] | 39.8µM* | -5.2%[87.6 µM] | 9.2
CCN(C(=O)C1CCC(CNS(=O)(=O)c2cccc3nsnc23)CC1)c1ccc(C)c(C)c1 (configuration not stated) | 21.6% | i | 6.3% | 20.7
CCn1ccnc1CN1CCCC12CCN(c1ccc(C(F)(F)F)cn1)CC2 | -9.2% | 20µM* | -16.1% | 13.2
CCCn1cc(SCC(=O)Nc2ccc(C)cc2)c2ccccc21 | / | i | / | /
CN(CCO)C[C@@H]1CN(C(=O)c2nc3ccccc3[nH]c2=O)C[C@@H]1CO | ? | 28.2µM* | -3.2% | 9.3
COc1cc2c(cc1OC)C(C[C@H]1CN(C(=O)c3ccc(C#N)cc3)CC[C@H]1CC(=O)O)=NCC2 | 1.7% | i | 13.3% | 6.2
COC(=O)CNC(=O)c1cc(C(C)(C)C)nc2c1cnn2C | 9.5% | 89.1µM* | -1.8% | -0.8
N[C@@H](Cc1cc(I)c(Oc2ccc(O)c(I)c2)c(I)c1)C(=O)O | / | / | -26.5% | -33.6*
C#CCNC(=O)c1nc2cccnc2n(CC(C)C)c1=O | 5.3%[87.6 µM] | / | -22.9%[87.6 µM] | 14.7
COC[C@@H]1CN(C(=O)c2cn[nH]c2C)C[C@H]1c1ccncc1 | -0.1% | i | -5.4% | 0.9
COc1ccc(Nc2cc3c(nc2OC)nc(CCc2ccccc2)n3C)cn1 | 184.2%[87.6 µM] | 17.8µM* | -6.7%[87.6 µM] | 2.2
O=C(Cc1ccccn1)N1CCCC(C(=O)N2CCCC2c2nc3ccncc3[nH]2)C1 (configuration not stated) | -12.7% | / | 2.1% | -0.5
CC1(CNc2ccccc2)COc2ccc(C(=O)NCCOc3ccccc3)cc2N1 (configuration not stated) | -2.1%[87.6 µM] | 28.2µM* | -26.5%[87.6 µM] | -12.3
COc1ccc2[nH]c3c(c2c1)CCNC31CCN(Cc2ccc(F)cc2F)CC1 | ? | 11.2µM* | 9.2%[12.5 µM] | 4.0
O=S(=O)(NCCCn1ccc2ccccc21)c1ccc(F)cc1 | / | i | / | /
CCNC(=O)N[C@H]1CO[C@H]2[C@@H]1OC[C@@H]2Nc1nccc(-c2cccc(F)c2)n1 | ? | 31.6µM* | 2.0%[87.6 µM] | -9.7
COc1cc(OC(F)(F)F)ccc1C(=O)N1CCC(c2nnc3n2C(C(=O)O)CC3)CC1 (configuration not stated) | 5.1% | ? | -5.5% | 2.6
CC(C)c1nn(-c2c(Cl)cccc2Cl)c2nc(Cc3ccc(OCCO)cc3)[nH]c(=O)c12 | 0.192µM* | / | ? | 17.6
